In PubChem BioAssay (Tox21):
Unmarked numbers belong to inactive results. Results filed as inconclusive are left out. Where a call stands in place of a potency, no number is given. Activity calls are given as the source filed them. Calls follow the shape of the dose curve; as a rule, active = well fitted curve in the direction sought with a large enough effect in the repeat runs; inconclusive = weak or mixed curves; inactive = no such curve, though single readings can be large; an effect the other way counts as inactive or inconclusive.

Key:
[1] = qHTS RealTime-Glo MT Cell Viability Assay in HepG2 cells - 24 hour (AID 1224867); also: nearly all actives have a fitted effect of over 50% in size
Method in brief: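 HepG2 cells were seeded at 600 cells/well together with NanoLuc luciferase and a cell-permeant prosubstrate, preincubated 5 h at 37 C/5% CO2, then pin-dosed with compounds in DMSO. Nonlytic luminescence from viable cells was read at each time point.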

[2] = qHTS RealTime-Glo MT Cell Viability Assay in HEK293 cells - 32 hour (AID 1224868); also: top concentration of the series differs between compounds; nearly all actives have a fitted effect of over 50% in size
Method in brief: (§1)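 HEK293 cells were seeded at 600 cells/well together with NanoLuc luciferase and cell-permeant prosubstrate, preincubated 5 h at 37 C/5% CO2, then given compound in DMSO by pintool. Luminescence from viable-cell prosubstrate reduction was read repeatedly over 40 h.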

[3] = A CellTox Green Cytotoxicity Assay to monitor cytotoxicity in HEK293 cells - 40 hour (AID 1224871); also: nearly all actives have a fitted effect of over 45% in size
Method in brief: (§2)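 Each value comes from one timepoint of a single continuous run in which HEK293 cells with CellTox Green were exposed to compound for up to 40 h at 37 C, dye fluorescence rising with cell death.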

[4] = qHTS RealTime-Glo MT Cell Viability Assay in HEK293 cells - 16 hour (AID 1224872); also: nearly all actives have a fitted effect of over 50% in size; also: potency is read from the fitted curve at half-maximal effect
Method in brief: as §1

[5] = qHTS RealTime-Glo MT Cell Viability Assay in HEK293 cells - 40 hour (AID 1224874); conditions: RealTime-Glo luminescence; max response: stronger effect = lower value; also: nearly all actives have a fitted effect of over 50% in size
Method in brief: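 qHTS format; HEK293 cells with NanoLuc/prosubstrate reagent, 37 C/5% CO2 for 5 h pre-dosing; compounds 23 nL in DMSO; luminescence at each time point reflects viable cells.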

[6] = A CellTox Green Cytotoxicity Assay to monitor cytotoxicity in HEK293 cells - 24 hour (AID 1224875); also: series mostly up to about 77 µM; nearly all actives have a fitted effect of over 45% in size
Method in brief: as §2

[7] = qHTS RealTime-Glo MT Cell Viability Assay in HepG2 cells - 40 hour (AID 1224870); also: nearly all actives have a fitted effect of over 50% in size
Method in brief: (§3)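 HepG2 cells (600/well) mixed with RealTime-Glo MT reagent, settled 5 h at 37 C/5% CO2 before compound addition. Nonlytic NanoLuc luminescence from viable-cell prosubstrate reduction read repeatedly during 40 h treatment at 37 C.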

[8] = qHTS RealTime-Glo MT Cell Viability Assay in HepG2 cells - 8 hour (AID 1224873); also: nearly all actives have a fitted effect of over 55% in size
Method in brief: as §3

[9] = A CellTox Green Cytotoxicity Assay to monitor cytotoxicity in HEK293 cells - 0 hour (AID 1224869); also: nearly all actives have a fitted effect of over 50% in size
Method in brief: as §2

| Compound | outcome [1] | Potency [2] | Potency [3] | Potency [4] | max response [5] [%] | Potency [6] | outcome [7] | outcome [8] | Potency [9] |
| --- | --- | --- | --- | --- | --- | --- | --- | --- | --- |
| CCCCC(C)C(=O)O (stereo not given) | inactive | inactive | inactive | inactive | -5.74 | inactive | – | – | – |
| O=C(O)/C=C/c1ccccc1 | inactive | inactive | – | inactive | -8.08 | inactive | inactive | inactive | – |
| CC(C)CCCCCCOC(=O)C1CCCCC1C(=O)OCCCCCCC(C)C (stereo not given) | – | inactive | inactive | – | 14.8 | – | inactive | inactive | inactive |
| Cc1oc(=O)oc1CN1CCN(c2cc3c(cc2F)c(=O)c(C(=O)O)c2n3C(C)S2)CC1 (stereo not given) | – | inactive | inactive | inactive | 5.9 | inactive | inactive | inactive | inactive |
| CC(C)COC(=O)/C=C/c1ccccc1 | – | inactive | – | inactive | -4.89 | inactive | inactive | inactive | inactive |
| C=C[Si](C)(C)O[Si](C)(C)C=C | – | inactive | inactive | inactive | -1.44 | inactive | inactive | inactive | inactive |
| CC(=O)OC(C(=O)c1ccccc1)c1ccccc1 (stereo not given) | inactive | – | inactive | – | – | – | inactive | inactive | inactive |
| COCCOCCOCCOC | inactive | inactive | – | inactive | 2.64 | inactive | inactive | inactive | – |
| N#CCCOCCOCCC#N | – | inactive | inactive | – | – | inactive | inactive | inactive | – |
| C=C(C)C(=O)OCCCCCCOC(=O)C(=C)C | – | inactive | inactive | inactive | 6.48 | inactive | inactive | inactive | inactive |
| O=C(CN1CCN(Cc2ccc3c(c2)OCO3)CC1)N1c2ccccc2Sc2ccccc21 | inactive | – | inactive | – | – | inactive | inactive | inactive | inactive |
| CC(C)COC(=O)CC(C(=O)OCC(C)C)S(=O)(=O)O (stereo not given) | – | inactive | inactive | inactive | -3.15 | – | inactive | inactive | – |
| CCCCOC(=O)[C@@H](C)Oc1ccc(Oc2ccc(C(F)(F)F)cn2)cc1 | inactive | – | inactive | 31.1 µM (active) | – | inactive | inactive | inactive | inactive |
| C=CC(C)(O)CC/C=C(\C)CC (stereo not given) | – | inactive | – | inactive | 5.46 | – | inactive | inactive | inactive |
| CC(=O)OC(C)c1ccccc1 (stereo not given) | – | inactive | inactive | inactive | 0.769 | inactive | inactive | inactive | inactive |
